Laboratory results as given in PubChem BioAssay (NCI).
Compounds without any hit were thinned out: in the full panel of roughly 79,000, 15% have a hit. Activity calls are given as the source filed them. No stated cut-off is given here; in the data, active means growth inhibition above about 70%; inactive means the rest.

What was measured:
[1] = NCI Yeast Anticancer Drug Screen. Data for the rad50 strain (AID 155);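 further: 0% = growth of vehicle-only cultures of the same strain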; conditions: S. cerevisiae rad50 strain growth inhibition; at 50.0 µM; hits give high values
Method in brief: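 Compounds were tested on a yeast strain with an engineered DNA damage repair alteration; the reported value is growth inhibition normalised to vehicle treatment.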

[2] = NCI Yeast Anticancer Drug Screen. Data for the mec2-1 strain (AID 157); conditions: S. cerevisiae mec2-1 strain, at 50.0 µM, hits give high values
Method in brief: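 mec2-1 yeast strain, carrying an alteration in DNA damage repair or cell cycle control, was exposed to compounds; growth inhibition was measured relative to vehicle-treated controls.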

[3] = NCI Yeast Anticancer Drug Screen. Data for the sgs1 mgt1 strain (AID 161);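 further: 0% = growth of cultures given vehicle only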; conditions: S. cerevisiae sgs1 mgt1 strain, at 50.0 µM, hits give high values
Method in brief: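 This yeast growth screen uses a strain with defined DNA-repair lesions; compound-treated growth is compared with vehicle-treated growth.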

[4] = NCI Yeast Anticancer Drug Screen. Data for the cln2 rad14 strain (AID 165);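 further: 0% = growth equal to vehicle treated cultures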; conditions: S. cerevisiae cln2 rad14 strain, at 50.0 µM, hits give high values
Method in brief: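 Yeast carrying cln2 and rad14 alterations (cell cycle control and DNA damage repair) were exposed to compounds. Growth inhibition was measured against vehicle-treated controls.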

[5] = NCI Yeast Anticancer Drug Screen. Data for the bub3 strain (AID 167); conditions: S. cerevisiae bub3 mutant strain, at 50.0 µM, hits give high values
Method in brief: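 Growth of a checkpoint-deficient yeast mutant is measured after compound exposure. Values represent inhibition relative to vehicle.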

[6] = NCI Yeast Anticancer Drug Screen. Data for the mlh1 rad18 strain (AID 175); conditions: S. cerevisiae mlh1 rad18 strain growth inhibition; at 50.0 µM; hits give high values
Method in brief: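 Growth inhibition of the yeast strain was measured after compound exposure and expressed relative to vehicle-treated controls. The strain carries defined defects in DNA damage repair.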

Measured: growth inhibition

NCCCOC12CC3CC(CC(C3)C1)C2
inactive: [1] 6.1% | [2] -4.05% | [3] 38.8% | [4] -50.4% | [5] 7.6% | [6] 15.8%

N#CCCN1CCCSC1=S
inactive: [1] 6.15% | [2] 17.1% | [3] 4.2% | [4] 4.05% | [5] -3.1% | [6] 1.7%

c1ccc(-c2ccc(-c3cc4ccccc4c4ccccc34)cc2)cc1
inactive: [1] -13.8% | [2] -15% | [3] -17.2% | [4] -5.8% | [5] -10.3% | [6] -9.2%

COc1cc2cccnc2c2[nH]c(=O)c3c(c12)CCC3
inactive: [1] 13.9% | [2] 9.35% | [3] -6% | [4] -16.4% | [5] 7.2% | [6] 7.25%

C=CCC(C(=O)O)c1ccccc1 (configuration not stated)
inactive: [1] -11.2% | [2] -12.2% | [3] -5.2% | [4] -29.9% | [5] -14.6% | [6] 1.75%

[O-][n+]1ccccc1/C=C/c1cccc[n+]1[O-]
inactive: [1] -30.1% | [2] -31.1% | [3] -7.55% | [4] -22% | [5] -0.85% | [6] -18.4%

O=C1CCCC1CC(CN1CCOCC1)Sc1nnnn1-c1ccccc1 (configuration not stated)
inactive: [1] 6.55% | [2] -3.5% | [3] 17.1% | [4] -16.6% | [5] 25.2% | [6] -45.8%

C[n+]1ccc(/C=C/c2ccc(O)c3ncccc23)c2cccc(O)c21
inactive: [1] 38.5% | [2] 41.8% | [3] 37.9% | [4] 7.75% | [5] 5.4% | [6] 44.9%

CCCCCCCCCCCCCCCCCC(=O)Oc1c(C(C)(C)C)cc([N+](=O)[O-])c(C)c1[N+](=O)[O-]
active: [1] 98.2% | [2] 99.2% | [3] 98.8% | [4] 98.9% | [5] 99.2% | [6] 98.2%

NNC(N)=Nc1cccc2ccccc12
inactive: [1] -2.9% | [2] -7.5% | [3] 0.35% | [4] 15.7% | [5] 11.4% | [6] -18.6%

CCC(=O)Nc1nn[nH]n1
inactive: [1] -11.5% | [2] -1.5% | [3] -3.75% | [4] 4.75% | [5] 7.9% | [6] -2.15%

COc1cccc2c1C(=O)c1c(O)c3c(c(O)c1C2=O)CC(O)(C(C)=O)CC3OC1CC(NC(=O)C(CCCCN)NC(=O)C(N)CCN)C(O)C(C)O1 (configuration not stated)
inactive: [1] 9.1% | [2] -1.15% | [3] -0.5% | [4] 12.8% | [5] 15.9% | [6] 14.6%

CCCCC/C(C)=C\C(=O)O
inactive: [1] 8.95% | [2] 9.4% | [3] 7.25% | [4] -14.2% | [5] -2.4% | [6] 5.35%

C(#Cc1ccccc1)SC1=C(c2ccccc2)S/C(=C(\SC#Cc2ccccc2)c2ccccc2)S1
inactive: [1] 9.6% | [2] 7.7% | [3] -29.4% | [4] 10.9% | [5] -21.1% | [6] -30.8%

O=C(/C=C/c1ccc(O)cc1)c1cc(O)cc(O)c1
inactive: [1] 16.9% | [2] 5.05% | [3] 2% | [4] -8.95% | [5] -4.1% | [6] 13.8%

CN(C=O)c1ccc(C(=O)O)cc1
inactive: [1] 4.35% | [2] 11.9% | [3] -6.25% | [4] 2% | [5] 17.6% | [6] 10.6%

CCCCCNC(=O)c1ccc(C)cc1
inactive: [1] 2.5% | [2] -4.15% | [3] 1.05% | [4] -12.6% | [5] -10.8% | [6] -70%

COC(=O)C1C(=O)C=C(O)C2CCCCC21 (configuration not stated)
inactive: [1] 2.05% | [2] -2.85% | [3] -0.35% | [4] -63% | [5] -30.9% | [6] 2.5%

CC(O)C1CC1 (configuration not stated)
inactive: [1] -17% | [2] -40.8% | [3] 9.3% | [4] 1.65% | [5] -2.2% | [6] -5.7%

C=CC(=O)NC(C)C(=O)O (configuration not stated)
inactive: [1] -4.45% | [2] -2.5% | [3] 0% | [4] -7.05% | [5] -10.9% | [6] -4.15%

Nc1nc(N)c(N=Nc2ccc(Cl)cc2Cl)c(=O)[nH]1
inactive: [1] 18.6% | [2] -2.6% | [3] -6.45% | [4] 15.6% | [5] 14.8% | [6] 2.75%

Cc1ccc(C(C)C)c(OCC2=NCCN2C)c1
inactive: [1] -7.15% | [2] -3.15% | [3] 3.35% | [4] 0.4% | [5] -16.1% | [6] -10.2%

CCOC(=O)c1c(-c2ccc([N+](=O)[O-])cc2)c(/C=N\O)n(-c2ccccc2)c1C
inactive: [1] 1.45% | [2] 6.7% | [3] 3.3% | [4] -17% | [5] -1.95% | [6] 20%

CC(=O)OCC1OC(Cl)C(NS(=O)(=O)Cc2ccccc2)C(OC(C)=O)C1OC(C)=O (configuration not stated)
inactive: [1] 7.6% | [2] 15.7% | [3] 15.7% | [4] 24.6% | [5] 5.35% | [6] 22.4%

CCCCCOC(C)(OCCCCC)OCCCCC
inactive: [1] 7% | [2] 13.6% | [3] -4.2% | [4] 2.8% | [5] 9.6% | [6] 7.5%

COc1c(C)c(OCC=C(C)C)cc(CO)c1CO
inactive: [1] 11.8% | [2] -3.2% | [3] -13.9% | [4] -8.15% | [5] -0.95% | [6] -84.5%

CCOC(=O)C1=C(Nc2ccc(F)cc2)C(=O)N(C(C)(C)C)C1
inactive: [1] 8.05% | [2] 1.3% | [3] 27.5% | [4] 6.35% | [5] 31.4% | [6] 21.6%

CN(C)CCC(/C=C/c1ccccc1)=N\Nc1ccccc1
inactive: [1] 19.6% | [2] -14.9% | [3] -11.9% | [4] 5.5% | [5] -12.8% | [6] 36.5%

Cn1c(=O)c2[nH]c(C(=O)O)nc2n(C)c1=O
inactive: [1] 17.4% | [2] -2.35% | [3] 5.7% | [4] 9.35% | [5] -8.3% | [6] 9.85%

O=C(Cc1nc2ccc(C(=O)c3ccccc3)cc2[nH]c1=O)C(=O)Nc1nc2ccccc2[nH]1
inactive: [1] -23.1% | [2] 19.3% | [3] -4.05% | [4] -17.9% | [5] -4.25% | [6] 9.5%

CC(=O)NC(Cc1ccccc1)C(=O)Nc1ccc(C)cc1 (configuration not stated)
inactive: [1] 14.3% | [2] 0.55% | [3] 15.8% | [4] 16.6% | [5] 11.4% | [6] 14.2%

CC(C)C(=O)/C=C/c1ccc(Br)cc1
inactive: [1] 29.9% | [2] -4.95% | [3] 1% | [4] 2.6% | [5] -14.8% | [6] 24.9%

CC1CCCCC[N+]1(C)CCO (configuration not stated)
inactive: [1] -8.5% | [2] -7.15% | [3] -6.25% | [4] -30.7% | [5] -7.85% | [6] -4.8%

COc1cc2ccc(/C=C/C(=O)c3ccc4c(c3)OCO4)cc2cc1OC
inactive: [1] -7.3% | [2] -3.75% | [3] 3.25% | [4] 22.4% | [5] 6.4% | [6] -4.65%

CCOC(=O)C(=Cc1ccc(Oc2ccccc2)cc1)C(=O)OCC
inactive: [1] 39.4% | [2] -6% | [3] 22.1% | [4] 24.8% | [5] 6.1% | [6] 7%

CN(C)CCNC1c2ccccc2-c2ccccc21
inactive: [1] -15.1% | [2] -22.6% | [3] 3.35% | [4] -0.9% | [5] 10.2% | [6] -9%

CCOC(=O)c1ccc(OC)cc1
inactive: [1] -12.7% | [2] -25.4% | [3] -8.8% | [4] 2.8% | [5] -3.55% | [6] -17.4%

O=C1CCN2C=CC=CC2=N1
inactive: [1] -14.6% | [2] -8.6% | [3] 2.15% | [4] -26.6% | [5] -19% | [6] 6.95%

N#CC(N)(C(=O)CCC(=O)Nc1cccc(Cl)c1)c1ccc(Cl)cc1 (configuration not stated)
inactive: [1] 1.7% | [2] 12.6% | [3] 7.7% | [4] 8.15% | [5] -2% | [6] 2.15%

COc1cccc(C=Nc2cc(C)ccn2)c1O.COc1cccc(C=Nc2cc(C)ccn2)c1O.[Cu]
inactive: [1] 3.45% | [2] -7.75% | [3] 9.75% | [4] 14.2% | [5] -11.6% | [6] 38.6%

CSc1cc(=O)n(C2OC(CO)C(O)C2O)c(=O)[nH]1 (configuration not stated)
inactive: [1] 9.05% | [2] -5.35% | [3] 17.6% | [4] -14.9% | [5] 10.1% | [6] 25.7%

CC(=O)Oc1ccccc1C1CCCCC1
inactive: [1] -1.7% | [2] -28.6% | [3] -2.5% | [4] 17.2% | [5] -11.9% | [6] 0.9%
